Source: PMC12040169 (PLOS Biology, 2025)

System: T1, C. trachomatis L2/434/Bu expressing GFP (CTL2-GFP)
T1 construct: L2/434/Bu GFP intracellular growth in HeLa cells
Set-up: species or system HeLa; C. trachomatis total inclusion area by high-content imaging, normalised to DMSO
Settings: total inclusion area; 28.5 h, 10 µM; inhibitor
Source text: We screened a library of 36,785 small molecules displaying drug-like properties and covering a wide chemical space (Fig 1A and S2A Data). In this process, we also complemented the assay described above with an imaging-based readout (Fig 1B). After measurements of bulk GFP and resorufin fluorescence, cells were fixed, stained with the DNA dye Hoechst, and imaged at a high-content imaging platform to detect chlamydial inclusions (GFP) and host cell nuclei (Hoechst). The total area and number of inclusions in individual wells and the number of nuclei then served as additional proxies for chlamydial growth and host cell viability. […] MICs were calculated as described above.

SMILES | % of control remaining
O=C(c1cccc(S(=O)(=O)F)c1)N1CCCCC1 [CBK074224] | 0.8769
S=P(Oc1ccccc1)(Oc1ccccc1)Oc1ccccc1 [CBK260987] | 0.9936
CCOC(=O)CC(C)(O)P(=O)(OC)OC (stereo not drawn) [CBK261287] | 1.025
